Measurements published in ChEMBL document CHEMBL4513216, “Probing the Open Global Health Chemical Diversity Library for Multistage-Active Starting Points for Next-Generation Antimalarials” (ACS Infect Dis, 2020).
In all, about 68,000 compounds went through this assay and about 2,700 (4%) showed an effect of 50% or more. The full list was thinned out, with strong results kept by preference.

The compounds below were run on Plasmodium berghei (assay: Screen against P. berghei liver stage (PbLuc), transformed with Luciferase, at 2uM). Conditions: tested at 2 uM.
Type: functional, HepG2

Row | SMILES | INHIBITION [%]
1 | O[C@H]1CCN(CC2CCOC2)[C@H]1Cc1ccncc1 (stereo not given in full) | 3.56
2 | COCC1c2c(cnn2C)CCN1Cc1ccsc1 (stereo not given) | -61.95
3 | OCCN(Cc1nc(-c2ccc3c(c2)OCO3)no1)CC1CC1 | 83.98
4 | COc1ccc(CC(=O)N2CC[C@H](CO)[C@H](O)C2)c(OC)c1 | 26.93
5 | Cc1ccc2nc(C3CCCN3Cc3nnc(C)s3)[nH]c2c1 (stereo not given) | 78.16
6 | CC1CCN(C(=O)CN2CC(c3nc(C4CC4)no3)C2)CC1 | 12.57
7 | COc1cccc(COCC(=O)N2CCCC(c3ccn[nH]3)C2)c1 (stereo not given) | 14.97
8 | CN(CCOCC1CC1)C(=O)Nc1ccc([S+](C)[O-])cc1 (stereo not given) | -88.39
9 | O=C(O)c1cc(C2CC2)nc2c(Cl)cnn12 | 0.89
10 | COCCN1CCN(C(=O)C(c2cccc(F)c2)N(C)C)CC1 (stereo not given) | 48.21
11 | c1cnn(CC2CN(c3ncnc4ccsc34)CCO2)c1 (stereo not given) | 32.39
12 | CCOC(=O)[C@]12CCCN(Cc3nccs3)C[C@H]1CN(C(C)C)C2 | 34.47
13 | CN1C(=O)Cc2cc(-c3csc(CCN4CCOC4=O)n3)ccc21 | -35.62
14 | CC(Cn1cccn1)NC(=O)NCCc1cccs1 (stereo not given) | -26.87
15 | Fc1ccc(-c2cnc(C3CCNCC3)cn2)cc1 | 14.8
16 | CC(C)c1[nH]c2ncccc2c1CN1CCOCC1 | 68.53
17 | CNC(=O)N1CCc2cc(C(=O)NCC3CC3)c(NC(C)C)nc2CC1 | 11.9
18 | Cc1cccc(C)c1OC1CN(C(=O)C2CCCN(C(=O)N(C)C)C2)C1 (stereo not given) | 10.04
19 | O=C(NCc1cccnc1N1CCCCC1)c1cccs1 | -27.83
20 | Cc1cnccc1CN(C)Cc1c[nH]nc1-c1ccc(F)cc1F | 51.39
21 | CCOCC(=O)N1C[C@H]2CN(CC3CC3)C(=O)[C@H]2C1 | -3.65
22 | Cc1nc(C(=O)N2CCC(c3cc(CCO)n(C)n3)C2)co1 (stereo not given) | -13.45
23 | CN(C)C(=O)CO[C@@H]1CC[C@H]2[C@H]1OCCN2c1ncc(F)cn1 | 34.89
24 | Cc1cc(NC(=O)c2ccc(F)cc2F)n(C)n1 | -20.8
25 | N#Cc1ccc(CN2CCCN(CCCn3cncn3)CC2)cc1 | 65.3
26 | COc1ccc2c3c1CN(C(C)=O)CC3=CC(C)(C)CO2 | 22.01
27 | CC(C)NC(=O)[C@@H]1CC[C@@H]2[C@@H](CCN2Cc2cn(C)c3ccccc23)O1 | 29.43

Row | SMILES | INHIBITION [%]
28 | CC(Cn1ccnc1)NC(=O)N(C)Cc1ccsc1 (stereo not given) | 26.85
29 | CCCS(=O)(=O)NC(=O)c1ccc(Br)o1 | 56.8
30 | COc1cc(CNc2cnn(CC(F)F)c2)ccc1O | 19.18
31 | Cc1occc1CNC(=O)C1(C)CCCN(C(=O)c2ccccc2)C1 (stereo not given) | 52.08
32 | CN(C)Cc1nnc(C2CCCN(c3nccc4ccccc34)C2)n1C (stereo not given) | 63.01
33 | Cc1noc(CNc2ccc(C(=O)N3CCCC(C)C3)cc2C)n1 (stereo not given) | 31.57
34 | CCN(Cc1noc(CC(C)C)n1)C[C@]1(O)CCCN2CCCC[C@@H]21 | 6.33
35 | CC(C)(CO)Nc1cc(-c2cn[nH]c2)ncn1 | 6.03
36 | COc1cc2c(nn1)CCN(Cc1noc(-c3ccccc3)n1)C2 | 0.12
37 | NC(=O)c1cn[nH]c1C1CCCN1C(=O)c1cnccn1 (stereo not given) | 39.5
38 | CN(C)c1cc(CNC(=O)c2cc(Cl)ccn2)ccn1 | 49.01
39 | CC(C)c1ccc(OCCC(=O)N2CCCN(C(N)=O)CC2)cc1 | 19.71
40 | OC1(CN2CCC(Cc3ncccn3)CC2)CCCCC1 | -9.61
41 | CN1CCN(C)C2(CCN(Cc3ccc(C4CCCCO4)o3)CC2)C1 (stereo not given) | -6.27
42 | O=C(NC1CCN(c2cc(-n3ccnc3)ncn2)CC1)c1ccncc1 | 29.19
43 | CCc1nnc2n1CCN(c1nc(C)cc(N(C)C)n1)C2 | 62.51
44 | COCCN1C[C@H]2CCN(C(C)=O)CC[C@H]2S1(=O)=O | 43.05
45 | CC(c1ccon1)N(C)S(=O)(=O)NCc1ccccc1 (stereo not given) | -6.7
46 | CC(=O)N1CCC2(CC1)[C@@H]1CN(Cc3cccnc3)C[C@@H]1C(=O)N2C | 35.89
47 | CN(C)Cc1nc(C(C)(C)NC(=O)C2CC(=O)N(CC3CC3)C2)no1 (stereo not given) | 17.39
48 | COc1ccccc1C(C)(C)NC(=O)c1ccc(F)c(NC(C)=O)c1 | 38.49
49 | Cn1cc(CN2CCC3(CC2)CN(C(=O)c2cnccn2)CCO3)cn1 | 2.22
50 | Nc1ncccc1CN1C[C@H]2CC[C@@H](C1)N(CC1CC1)C2=O | 70.26
51 | O=C(NCC1(CO)CC1)c1ccccc1C(F)(F)F | -41.99
52 | Cc1noc(C)c1C(=O)N1CCC(n2cccn2)CC1 | 61.52
53 | O=C1Nc2ccccc2C12CCN(Cc1nccs1)CC2 | 21.61
54 | O=C(c1cccc(-n2cnnc2)c1)N1C[C@@H](O)[C@H](N2CCOCC2)C1 | -8.04

Row | SMILES | INHIBITION [%]
55 | COc1c(C2CCCN2Cc2nnc(C3CC3)n2C)c(C)nn1C (stereo not given) | 28.1
56 | CS(=O)(=O)NCCNC(=O)c1cnc(-c2ccccc2)nc1 | 73.01
57 | Cc1ccc(S(=O)(=O)N2CCC(Oc3ccccn3)CC2)c(C)c1 | 56.24
58 | O=C(CN1CCCC(c2ncc[nH]2)C1)NCC(F)(F)F (stereo not given) | 51.23
59 | CC(C)c1nnc2sc(CC3CN(Cc4ccccc4)CCO3)nn12 (stereo not given) | 23.33
60 | O=S(=O)(c1cccnc1)N1C[C@H]2CC[C@@H](C1)N(Cc1ccccn1)C2 | -3.6
61 | Cc1cccc(CNC2CC3(CCN(CCO)CC3)c3ccccc32)n1 (stereo not given) | 34.02
62 | CN(C)S(=O)(=O)N1CCC(Oc2ccccn2)CC1 | -19.47
63 | CCN1CC2(CC1=O)CN(Cc1ccco1)CCN(C(=O)C(C)C)C2 (stereo not given) | -47.39
64 | Cc1nc2ccccc2nc1CN1CCCC1c1c(C)nn(C)c1C (stereo not given) | 28.51
65 | Cc1nn(C)c2c(NCc3ccccn3)nc(C(C)C)nc12 | 72.41
66 | O=S(=O)(c1ccccc1)N1CCC2(CCCN2Cc2cccc(Cl)c2)C1 (stereo not given) | 35.26
67 | Cc1ncnc2c1CCN(CC1CCOC1)CC2 (stereo not given) | 8.73
68 | CC(=O)N1CCS(=O)(=O)[C@@H]2CCN(CC(C)C)CC[C@@H]21 | 60
69 | O=C(CCNc1ncccn1)NCc1cccc(OC(F)F)c1 | 52.3
70 | COC(=O)c1sc2cccc(F)c2c1CNC(=O)C1CCCO1 (stereo not given) | 50.3
71 | Cn1cc(Cl)c(C(=O)N2CCC(N3CCc4ccccc4C3)CC2)n1 | 18.63
72 | O=C(c1cnccn1)N1C[C@@H]2[C@@H](C1)OCC(=O)N2CC1CCCC1 | 31.65
73 | O=C(NCC1CCOC1)c1cc(-c2cccc(Cl)c2)[nH]n1 (stereo not given) | 47.03
74 | O=C(O)C(c1ccc2c(c1)OCCO2)N1CCCCCC1 (stereo not given) | 19.56
75 | CC(c1nc(C2CC2)no1)N1CCc2c(ncn2C2CC2)C1 (stereo not given) | -40.15
76 | COc1cccc(CN(C)Cc2cccc(C#N)c2)c1OC | 3.3
77 | O=C(C1=CCCC1)N1C[C@H](OCc2cccnc2)[C@H]2OCCC[C@H]21 | 31.46
78 | CCc1nnc(C2Cc3ccccc3CN2Cc2cc(C)no2)o1 (stereo not given) | 56.89
79 | CN1C(=O)CCC12CCN(c1ccc(C#N)cn1)CC2 | 5.22
80 | CO[C@H]1CCN(C(=O)c2ccsc2)[C@@H]2CN(CC3CC3)C[C@H]12 | -1.45
81 | O=C(CCC(=O)N1CCOCC1)NCc1cccnc1-n1cccn1 | -15.37

Row | SMILES | INHIBITION [%]
82 | CO[C@@H]1CCN(Cc2ccoc2)C[C@@H]1Cc1ccccc1 | 28.46
83 | CN1[C@@H](C(=O)NCC2CC2)C[C@@H]2CN(Cc3ccoc3)C[C@@H]21 | 40.83
84 | CCC(Nc1cccc(OC)c1)C(=O)NCc1ccc2c(c1)OCO2 (stereo not given) | 11.6
85 | Cc1nn(C)c(C)c1C1CCCN1Cc1nc(C)c2ccccc2n1 (stereo not given) | 5.1
86 | COCCN1C[C@@H]2[C@@H](OC)CCN(C(=O)Cc3ccccc3)[C@@H]2C1 | 55.44
87 | N#Cc1ccc(CN2CCN(Cc3ccncc3Cl)CC2=O)cc1 | 26.27
88 | CC(C)CNC(=O)CN1CCCC(c2ccc(C(=O)O)cc2)C1 (stereo not given) | 50.67
89 | CN(C)C(=O)c1nc2c(s1)CCCN2Cc1ccccc1 | -4.2
90 | CN1C(=O)CCC12CCC(NC(=O)NCc1cccnc1)CC2 (stereo not given) | -14.64
91 | O=C([C@H]1CN(Cc2ccccc2F)C[C@H]2OCC[C@@H]12)N1CCCO1 | 13.61
92 | Cc1ccc(N2CCOC(C)(C(=O)N(C)C)C2)nn1 (stereo not given) | 39.07
93 | CC(NC(=O)CCCc1nc(C(C)(C)C)no1)c1nnc2n1CCC2 (stereo not given) | 19.04
94 | Cc1cc(C)nc(N2CCC(NCCSc3nnnn3C)CC2)n1 | -25.72
95 | Cc1cc(C)n(CC(C)NC2CCN(Cc3cccc(O)c3)CC2)n1 (stereo not given) | 32.71
96 | O=C([C@H]1COC[C@H]2CN(C3CCCC3)C[C@H]21)N1CCCO1 | 0.13
97 | COCCNc1ccccc1CNC(=O)C1CCCOC1 (stereo not given) | -4.26
98 | COC[C@@H]1CCC[C@]12CN(CCc1ccccc1)CCO2 | -20.67
99 | Cc1nn(Cn2ccc(C(=O)N3CCCCCC3)n2)c(C)c1Cl | 7.68
100 | CN(C)CC(=O)N1CCN(c2cc(N3CCCC3CO)ncn2)CC1 (stereo not given) | -23.06
101 | O=C(c1cccc(S(=O)(=O)NCCc2ccccn2)c1)N1CCOCC1 | 6.84
102 | O=C(Nc1cc(F)ccc1OCC1CCCO1)N1CCSCC1 (stereo not given) | 9.23
103 | Cc1ccc(C(=O)N2CC(C(N)=O)O[C@H](C)C2)c(F)c1 (stereo not given in full) | -41.96
104 | N#Cc1ccc(SCCOCCO)c(Cl)c1 | 53.63
105 | Cc1nn(C)c(C)c1NC(=O)CN1CCCC1c1c(C)nn(C)c1C (stereo not given) | 23.42
